These results are taken from PubChem BioAssay (NCATS).

SMILES strings stand for the structures. “And” between values parts separate entries of the source, which are not always exact repeats. Equal entries are not always repeated. Inconclusive results are not listed. The source made the active and inactive calls. The call rests on the fitted dose curve; in most records, active means well fitted inhibition curve with a large enough effect; inconclusive means small, poorly fitted or top-dose-only effect; inactive means flat fitted curve, though single readings scatter.
On the % scale 0 is the no-effect control and ±100 the full control effect.

The assay deals with NIH3T3. Description: Cytotoxic Profiling of Annotated Libraries Using Quantitative High-Throughput Screening (AID 1296008). Further: nearly all actives have a fitted effect of over 60% in size. The settings on record: Five cell lines viability, CellTiter-Glo ATP luminescence, 48-72 h; max response: active compounds read low. Put shortly: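 Cytotoxicity was measured as CellTiter-Glo ATP luminescence, read after 10 min at room temperature. Compound treatment of the cells lasted 48 or 72 hr at 37 degrees Celsius in a qHTS format.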
In general terms: Cellular ATP, detected with luciferase, serves as a proxy for viable cell number.
As for `CCN(CCO)CCCC(C)Nc1ccnc2cc(Cl)ccc12` (configuration not stated), the max response was -2.56% (inactive) and the result was inactive.
The corresponding values for `CC1=C(C)C(=O)C(C(CCCCCC(=O)O)c2ccccc2)=C(C)C1=O` (configuration not stated) are 2.25% (inactive) and “inactive”.
For `CC(=O)Nc1ccc(O)cc1`, in that order: -5.84% (inactive) and “inactive”.
`Cc1cc2c(s1)Nc1ccccc1N=C2N1CCN(C)CC1`: the call was inactive.
As to `CC1=C(C(=O)O)N2C(=O)[C@@H](NC(=O)[C@H](N)C3=CCC=CC3)[C@H]2SC1`, the compound was classed as inactive.
Regarding `Cc1cccc(CN2CCN(C(c3ccccc3)c3ccc(Cl)cc3)CC2)c1` (configuration not stated), the max response is 3.98% (inactive) and 1.14% (inactive).
Turning to `CN(C)[C@@H](CCOc1cccc2ccccc12)c1ccccc1`, the max response was -1.45% (inactive) and -13.3% (inactive).
On the same count and under the same terms, with `COC(=O)N[C@H](C(=O)N[C@@H](Cc1ccccc1)[C@@H](O)CN(Cc1ccc(-c2ccccn2)cc1)NC(=O)[C@@H](NC(=O)OC)C(C)(C)C)C(C)(C)C` the figure was 0.751% (inactive) and -1.44% (inactive).
As to `CCC1=C(C)CN(C(=O)NCCc2ccc(S(=O)(=O)NC(=O)NC3CCC(C)CC3)cc2)C1=O` (configuration not stated), the max response was 0.91% (inactive) and the result was inactive.
For `CN(C)c1ccc(O)c2c1C[C@H]1C[C@H]3[C@H](N(C)C)C(=O)C(C(N)=O)=C(O)[C@@]3(O)C(=O)C1=C2O`, the max response is -2.91% (inactive) and the result was inactive.
`O=C(NC(Cc1cc(=O)[nH]c2ccccc12)C(=O)O)c1ccc(Cl)cc1` (configuration not stated): the result was inactive.
On to `O=C(NCC1CCCCN1)c1cc(OCC(F)(F)F)ccc1OCC(F)(F)F` (configuration not stated), for which the max response is -7.85% (inactive).
